In all, about 2,100 compounds went through this assay and about 770 (37%) were called active. Some of the results follow. Values without a mark were called inactive.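 Rule for the calls: active = by-eye trace score of 1 for enhancers or -1 for inhibitors, so actives lie on both sides (some results past the limit were not filed as active); inactive = score 0, or 3 fluorescent, or 4 baseline rise.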
The compounds below were run against G protein-activated inward rectifier potassium channel 2 (Homo sapiens) + G protein-activated inward rectifier potassium channel 1 (Homo sapiens) (UniProt P48051+P48549) (assay: GIRK1/2 thallium flux modulators, retest, confirmation, cell-based, HEK293 rmGlu8/hGIRK1/2, FluoZin-2 (AID 623911)). Conditions: HEK293 rmGlu8/hGIRK1/2, thallium flux FluoZin-2; actives lie on both sides; glutamate co-added at its EC20 level.
Sequence of G protein-activated inward rectifier potassium channel 2 (Homo sapiens) + G protein-activated inward rectifier potassium channel 1 (Homo sapiens) (P48051 whole entry, looked up): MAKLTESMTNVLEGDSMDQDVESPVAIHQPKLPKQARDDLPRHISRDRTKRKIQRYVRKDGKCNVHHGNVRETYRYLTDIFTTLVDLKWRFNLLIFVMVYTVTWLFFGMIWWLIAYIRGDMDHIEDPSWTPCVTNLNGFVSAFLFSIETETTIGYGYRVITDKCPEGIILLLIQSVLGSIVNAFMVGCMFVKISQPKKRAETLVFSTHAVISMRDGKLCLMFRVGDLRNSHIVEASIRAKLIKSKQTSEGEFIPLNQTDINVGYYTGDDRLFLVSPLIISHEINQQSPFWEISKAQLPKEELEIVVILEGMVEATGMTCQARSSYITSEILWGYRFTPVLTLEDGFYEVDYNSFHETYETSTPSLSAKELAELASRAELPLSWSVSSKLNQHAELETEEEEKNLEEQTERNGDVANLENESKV
Sequence of G protein-activated inward rectifier potassium channel 2 (Homo sapiens) + G protein-activated inward rectifier potassium channel 1 (Homo sapiens) (P48549 whole entry, looked up): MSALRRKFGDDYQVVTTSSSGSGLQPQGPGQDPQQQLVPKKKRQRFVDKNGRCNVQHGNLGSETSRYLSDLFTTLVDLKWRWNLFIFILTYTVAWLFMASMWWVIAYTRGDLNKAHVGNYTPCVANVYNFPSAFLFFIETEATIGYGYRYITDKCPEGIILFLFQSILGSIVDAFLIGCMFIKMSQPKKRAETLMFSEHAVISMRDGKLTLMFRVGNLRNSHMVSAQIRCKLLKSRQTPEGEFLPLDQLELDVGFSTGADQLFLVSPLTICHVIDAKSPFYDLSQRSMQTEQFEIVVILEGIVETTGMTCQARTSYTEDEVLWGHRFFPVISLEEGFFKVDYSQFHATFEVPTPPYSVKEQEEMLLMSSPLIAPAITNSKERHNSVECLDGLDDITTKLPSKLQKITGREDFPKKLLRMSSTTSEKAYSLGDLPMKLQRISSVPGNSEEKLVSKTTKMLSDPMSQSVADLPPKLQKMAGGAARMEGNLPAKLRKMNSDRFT

Structure (SMILES) | manual score
COc1ccccc1N=Cc1nc(-c2ccccc2)oc1OC(C)=O | 0
CN=C1c2c(-c3ccccc3)c3cc(OC)ccc3n2CCN1C | -1 (active)
CN(c1ccccc1)S(=O)(=O)c1ccc(NC(=S)NC(=O)c2ccccc2)cc1 | 0
COc1cccc(NC(=O)COc2ccc(C)cc2)c1 | 0
Cc1oc(-c2ccccc2)nc1CS(=O)CC(=O)O (centres undefined) | 1 (active)
O=C1CC(N2CCN(c3nc4ccccc4s3)CC2)C(=O)N1c1ccc(F)cc1 (centres undefined) | 0
CCCC1=C(C(=O)OCC)C(c2ccc(F)cc2)n2ncnc2N1 (centres undefined) | 0
O=C(NCCSCc1ccco1)Nc1cccc(Cl)c1 | 1 (active)
CCOc1cc(-c2noc(-c3cccnc3)n2)ccc1OC | 0
O=C(NC(=S)Nc1nc2ccccc2s1)c1ccco1 | 1 (active)
O=C(NC(=S)N1CCCc2ccccc21)c1ccc([N+](=O)[O-])cc1 | 1 (active)
CC(C)C(C)(C#N)NC(=O)CSc1ncnc2sc(-c3ccccc3)cc12 (centres undefined) | 0
CNC(=S)N1CCN(c2ccc(OC)cc2)CC1 | 0
CCOC(=O)C1CCN(C(=O)CN(c2ccc(Cl)c(C(F)(F)F)c2)S(C)(=O)=O)CC1 | 0
Cc1ccc(C2c3c(oc4ccc(Cl)cc4c3=O)C(=O)N2CCCN2CCOCC2)o1 (centres undefined) | 0.5
Cc1ccc(/C=N/NC(=S)N2CCOCC2)cc1 | 1 (active)
CCCn1c(=O)c2ccccc2n2c(SCC(=O)N3CCc4ccccc4C3)nnc12 | -1 (active)
COc1cc(/C=C2/SC(=S)NC2=O)ccc1OS(=O)(=O)c1ccc(C)cc1 | 0
COCCn1c(CN(Cc2ccccc2)Cc2ccccc2)nc2c1c(=O)n(C)c(=O)n2C | -1 (active)
CCOC(=O)c1ccccc1NC(=O)CSc1nnc(COc2ccccc2C)n1C | -1 (active)
CCC(=O)Nc1ccc2c(c1)ncn2-c1ccc(OC)cc1 | 0
Cc1nc2nc(Cc3ccccc3)[nH]n2c(=O)c1Cc1ccccc1 | 0
Cc1ccccc1NC(=S)NC(=O)c1cc(-c2ccccc2)nc2ccccc12 | 0
CN(CCC#N)C(=O)CSc1ncnc2sc(-c3ccccc3)cc12 | 0
Cc1cccc(OCC(O)Cn2c(=N)n(CCN3CCCCC3)c3ccccc32)c1 (centres undefined) | -1 (active)
CCOC(=O)CSc1nc2ccc(Nc3nc(N4CCOCC4)nc(N4CCOCC4)n3)cc2s1 | 0
CSc1cccc(NC(=O)CN(c2ccc(C)cc2C)S(C)(=O)=O)c1 | 1 (active)

Structure (SMILES) | manual score
O=C(Nc1ccccc1C(=O)O)c1ccc(NC(=O)c2ccc(Br)o2)cc1 | -0.5
O=C(N/N=C1/C(=O)c2cccc3cccc1c23)c1ccc(Cl)cc1 | 1 (active)
CCn1c(SCC(N)=O)nc2c(c1=O)C1(CCCC1)Cc1ccccc1-2 | 0
O=c1[nH]c(NCCO)nc2c1C1(CCCCC1)Cc1ccccc1-2 | 0
Cc1ccc(-c2cn(-c3ccccc3)c(SCC(=O)NC3CCS(=O)(=O)C3)n2)cc1C (centres undefined) | 0
CCCCCCc1cc2cc(-c3nnc(-c4cc(OC)c(OC)c(OC)c4)o3)c(=O)oc2cc1O | 3
Clc1ccc(CSc2ncn(-c3ccccc3)n2)cc1 | 0
CCOC(=O)c1cnc(SCC(=O)Nc2nc(C)c(C)s2)nc1N | 0
O=C1N=C(c2ccccc2)S/C1=C\c1cccs1 | 0
CCn1c(=S)[nH]c2cc(C(=O)OC)ccc2c1=O | 0.5
O=c1c2c(nc3c(-c4ccc(Cl)cc4)c[nH]n13)CCCC2 | 0
CCn1c(-c2cc3c(C(F)(F)F)nn(C)c3s2)n[nH]c1=S | 0
O=C(Nc1nnc(-c2ccccc2F)s1)C1CCCO1 (centres undefined) | 0
Fc1ccc(NC(=S)NCc2ccccc2Cl)cc1 | 1 (active)
Cn1c(NC(=O)Cc2ccc(F)cc2)cc(=O)n(C)c1=O | 0
CCC(CC)c1nnc(NC(=O)C2COc3ccccc3O2)s1 (centres undefined) | 0
CCOC(=O)c1c(C)n(C)c2ccc(O)c(CN3CCC(C)CC3)c12 | -1 (active)
CCN(CC)C(=O)CSc1nc2ccccc2c(=O)n1-c1ccccc1OC | 0
CCCc1nc2scc(-c3ccccc3)c2c(=O)n1N | 0
CCOC(=O)C1CCN(C(=O)N(C)C)CC1 | 0
O=c1c2cc(Cl)ccc2[nH]c(=S)n1Cc1cccs1 | 0
Cc1ccc(Cn2c(SCC(=O)N3CC(=O)Nc4ccccc43)nc3ccccc3c2=O)cc1 | 0
COC(=O)c1ccccc1NC(=S)NC(NC(=O)c1ccccc1[N+](=O)[O-])C(Cl)(Cl)Cl (centres undefined) | 0
CC(C)(C)c1ccc(OCCON2C(=O)CCC2=O)c(Cl)c1 | 0
O=C(c1ccccc1)N1CCCc2ccccc21 | 0
S=C(Nc1ccc(Cl)cc1Cl)Nc1ccccc1Oc1ccccc1 | 0
O=C(Nc1nnc(-c2ccc3c(c2)CCCC3)o1)c1ccc(Cl)cc1Cl | 1 (active)

From PubChem BioAssay AID623911 (Vanderbilt High Throughput Screening Facility, 2012)
